# Assay outcomes from PubChem BioAssay.
# p53null 32C kill = kills p53 null cells at the permissive temperature; H1299-neo p53 null cells, ATP luminescence, 24 h, 32C; Potency, µM (doses to about 46.1 µM), without a hit: top-dose activity change, negative = cytotoxicity, actives largely listed as cytotoxic; 55,000 tested, 0.62% active;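 note: 0% = DMSO only and -100% = full killing by 100 µM tamoxifen; nearly all actives have a fitted effect of over 55% in size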
#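 We seeded p53-null H1299-neo cells, incubated them overnight at 37C, and added compounds across a range up to 46 uM. After 24 hours at 32C, ATP reagent was applied for 20 min at room temperature and luminescence recorded.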
# p53null 39C kill = kills p53 null cells at the nonpermissive temperature | H1299 p53-null (neo) cells, 39C, ATPlite viability, 24 h | Potency, µM (titrated, usually from 46.1 µM), without a hit: at the highest dose activity, negative = cell killing, usual class: cytotoxic | 55,000 tested, 0.97% active;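 note: 0% = DMSO only and -100% = full killing by 100 µM tamoxifen; nearly all actives have a fitted effect of over 50% in size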
#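 Cells seeded at 600/well, 37C overnight. Compound added (up to 46 uM), plates shifted to 39C for 24 hr. ATPlite added, luminescence read after 20 min at room temperature.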
# pS6 MEF inh = mTORC1 pathway inhibition measured by phospho-rpS6. Tsc2-/- p53-/- MEF, phospho-rpS6 immunofluorescence/PI, 24 h. Potency, µM (top dose mostly 38.3 µM), for inactives: at the top dose activity change, negative = inhibition, hits mostly inhibitors. 44,000 tested, 0.78% active;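 note: plate controls were DMSO for no effect and rapamycin for full effect; nearly all actives have a fitted effect of over 50% in size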
#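 Immunofluorescence of rpS6 phosphorylation in Tsc2-/-, p53-/- MEFs after 24 h compound exposure, normalized to propidium iodide signal. Activity is expressed as % positive cells, thresholded with 7.5 nM rapamycin.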
# PMP22 txn prim = modulates PMP22 transcription in S16 Schwann cells; 43,000 tested, 2% active; Potency, µM (series often up to 57.5 µM), for the others: top-dose activity change, negative = inhibition, usual class: inhibitors; AID 1508649; S16 Pmp22-F2sN Schwann cells, FLuc/NLuc coincidence luminescence, 24 h; active = clear falling dose curves in both reporters; inconclusive = both reporters move, but less clearly or upward; inactive = either reporter flat; the % is the NLuc reporter signal
#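 S16 Schwann cells carrying FLuc/NLuc coincidence reporter in the Pmp22 3' UTR treated with compound 24 h at 37C; FLuc then NLuc luminescence read sequentially by dual-luciferase reagents.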
# S16 viability = toxic to S16 Pmp22-F2sN Schwann cells; Potency, µM (top dose mostly 57.5 µM), inactives show top-dose activity change, negative = cytotoxicity, usual class: cytotoxic; S16 Pmp22-F2sN Schwann cells (luciferase reporters placed in the Pmp22 gene) viability, CellTiter-Glo, 24 h; 43,000 tested, 0.48% active; AID 1508642; note: nearly all actives have a fitted effect of over 65% in size
#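 S16 Schwann cells carrying the Pmp22-F2sN reporter, seeded in 1536-well format, were exposed to library compounds for 24 h at 37C. Viability was read as CellTiter-Glo luminescence after 15 min at room temperature.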
# * hit, by the source's call; ? = inconclusive; / = no result shown. A selection: hits, their analogues and other compounds. The true share with any hit is near 3.2%. Unless noted, calls come from the whole dose curve; as a rule, active = well fitted curve in the direction sought with a large enough effect; inconclusive = small, poorly fitted or top-dose-only effect, or another doubt; inactive = no such curve, though single readings can be large; an effect the other way counts as inactive or inconclusive. Unless noted, % is set by controls: 0 for no effect and ±100 for the full control effect; potency is the fitted concentration of half-maximal effect.
SMILES,p53null 32C kill,p53null 39C kill,pS6 MEF inh,PMP22 txn prim,S16 viability
CCCOc1ccc(C2SCC(=O)Nc3c2c(C)nn3-c2cccc(C)c2)cc1OC (stereo not drawn),-3%,25µM*,0%,?,-19%
COC(=O)C[C@]1(C(=O)OC)CN(C#N)N(c2ccc(Cl)cc2)C12c1ccccc1-c1ccccc12,?,-1%,/,/,/
Cc1ccc2oc(-c3ccc(Cl)cc3)c(O)c(=O)c2c1,-28%,?,9.3µM*,?,?
Cc1c(CCNS(=O)(=O)c2ccccc2)sc2nc(-c3ccc(Cl)cc3)nn12,23%,?,-12%,?,?
CCOc1ccc(NC(=O)c2cc3c(C)nn(-c4ccccc4)c3s2)cc1,?,?,18µM*,?,-7%
CC(C)(C)c1ccc(C(=O)Nc2ccc3nc(SCC(=O)N4CCCC4)sc3c2)cc1,20µM*,?,-26%,?,?
CCOc1ccc(C(=O)Nc2cccc(C(=O)OCc3cc(=O)n4nc(C5CC5)sc4n3)c2)cc1,-22%,?,15%,?,5%
COc1ccc(-c2cc(=O)c3cc(OCC(=O)OC(C)C)ccc3o2)cc1,3.2µM*,5µM*,-8%,-4%,-1%
COC(=O)[C@@H]1[C@@H](C(=O)OC)C2(c3ccccc3-c3ccccc32)N(c2ccc(Cl)cc2)N1C#N,22µM*,?,/,/,/
CCOc1ccc(S(=O)(=O)NCCc2sc3nc(-c4ccc(C)cc4)nn3c2C)cc1,46%,21%,-1%,?,20µM*
CC(=O)c1cccc(NC(=O)c2cc3c(s2)-c2c(C)cccc2OC3)c1,10µM*,?,-2%,?,?
CC(=O)c1cccc(NC(=O)c2cccn(Cc3cccc(C)c3)c2=O)c1,7%,2%,-1%,?,-5%
CCOC(=O)C1=C(CN2CCN(c3ccc(C)cc3C)CC2)NC(=O)NC1c1ccc(OC)cc1 (stereo not drawn),1%,-3%,?,?,?
O=C(NCCc1ccc(Cl)cc1)C(=O)NCC(c1cccs1)S(=O)(=O)c1cccs1 (stereo not drawn),21%,?,?,-24%,-2%
CCOc1ccc(NC(=O)CN(c2ccc(Cl)cc2C)S(=O)(=O)c2ccccc2)cc1,-17%,33%,-2%,?,?
COc1ccc(Cl)cc1S(=O)(=O)Nc1cccc(-c2ccc(N3CCCC3)nn2)c1,0%,?,0%,/,/
Cc1ccc(Cn2c(=O)n(CCCCC(=O)NCc3ccccc3Cl)c(=O)c3ccccc32)cc1,-12%,-10%,?,?,-1%
O=C(NCc1ccccc1)N1CCc2c(sc3c2CCCC3)C1c1ccccc1 (stereo not drawn),27%,?,1%,7.8µM*,?
